From PubChem BioAssay AID2315 (National Center for Advancing Translational Sciences (NCATS), 2010)
Out of some 290,000 compounds screened, about 27,000 (9.3%) were called active. The sample holds actives, similar compounds and a random draw of the others, so the mix is not that of the screen. Rule as the data show it: active = inhibition mostly above about 28% (no sharp cut-off); inactive = mostly below about 43%.

assay: A qHTS for Small Molecule Inhibitors of Shiga Toxin; settings: Vero cells, Shiga toxin protein synthesis inhibition reporter; at 38.7 µM, hits give high values; as to inhibition: 0% is about no effect

Structure (SMILES) | inhibition
COc1ccc(CCNC(=O)CSc2nnc(CNC(=O)c3cccs3)o2)cc1OC | -18.8% (inactive)
CC(=O)Nc1ccc(C(=O)OCC(=O)Nc2ccc([N+](=O)[O-])cc2C(F)(F)F)cc1 | 14.6% (inactive)
COc1cccc2cc(C(N)=O)/c(=N\NC(=O)c3ccccc3)oc12 | 97% (active)
CCc1ccc(Nc2ncc3c(n2)CC(c2ccco2)CC3=O)cc1 (stereo unspecified) | 72.5% (active)
CC(C)c1nc2cc(C(=O)NC(C)c3cnn(C)c3)ccc2o1 (stereo unspecified) | 20.7% (inactive)
CCC1S/C(=N/N=C/c2ccco2)NC1=O (stereo unspecified) | 22% (inactive)
CCCN(CCC)C(=S)Nc1cc(C(=O)OC)ccc1C(=O)OC | -14.3% (inactive)
COC(=O)CN1C(=O)C(C)(C)Oc2ccc(C(=O)Nc3cccc(OC)c3)cc21 | -0.621% (inactive)
COc1ccc(NC(=O)CSc2ccc(-c3ccco3)nn2)c(OC)c1 | -11.2% (inactive)
Cc1ccc2nc(-c3ccncc3)cc(C(=O)Nc3ccncc3)c2c1 | 11.4% (inactive)
O=C(Nc1cccc(Cl)c1)OCc1ccccn1 | 98% (active)
O=C(NCc1csc(-c2cccs2)n1)C1CC1 | 68.5% (active)
COC(=O)c1c(C)[nH]c(C(=O)/C=C/c2ccc(Cl)cc2)c1C | 54.7% (active)
Cc1c(NC(=O)c2cc(-c3ccc(Br)cc3)on2)c(=O)n(-c2ccccc2)n1C | 20% (inactive)
Nc1nnnn1/N=C/c1cccc(Br)c1 | 18.9% (inactive)
COc1cccc(C(=O)NC(=O)Nc2nc(C)cc(C(F)(F)F)n2)c1 | 4.77% (inactive)
Nc1ccccc1SCc1cc([N+](=O)[O-])cc2c1OCOC2 | 62% (active)
COc1cc(NC(=O)c2cccs2)ccc1NC(=O)c1ccccc1Cl | 39.7% (inactive)
Cc1ccc(NC(=O)CSc2nn3c(=O)c(C)nnc3s2)cc1Cl | 7.47% (inactive)
COc1cccc(-c2cc(C(=O)N/N=C/c3ccc(OC)c(COC(C)=O)c3)c3ccccc3n2)c1 | 13.2% (inactive)
O=C(Nc1ccc(S(=O)(=O)N2CCCC2)cc1Cl)C1=COCCO1 | -24.5% (inactive)
CCOc1ccc(CN(C)C(=O)c2ccc(=O)[nH]c2)cc1 | -3.04% (inactive)
Cc1ccc(C)c(NC(=O)c2cc(-c3cc(C)cc(C)c3O)n[nH]2)c1 | 1.58% (inactive)
CSc1nnc2ccc(-c3ccc(C)cc3)nn12 | 5.52% (inactive)

Structure (SMILES) | inhibition
Cc1ccc(C(C(=O)NC2CCCC2)N(Cc2ccco2)C(=O)CCC(=O)Nc2ccccn2)cc1 (stereo unspecified) | -14.7% (inactive)
Cc1cc(NC(=O)CSc2nc(=O)cc(N)n2-c2ccc(F)cc2)no1 | 9.91% (inactive)
COc1ccc(C(=O)NC2CCN(C(=O)Nc3ccc(F)cc3)CC2)cc1 | -7.18% (inactive)
O=C(Nc1ccnc(-c2ccncc2)n1)c1cccs1 | -8.52% (inactive)
COc1ccc(C2CC(c3cccs3)=NN2c2nc(C)c(C(C)=O)s2)cc1OC (stereo unspecified) | 15.6% (inactive)
CCN(CC(=O)NCC(=O)Nc1cccc(C)c1C)Cc1ccccc1 | -9.33% (inactive)
Cc1nccn1CCCNC(=O)CC1C(=O)NCCN1Cc1ccc(Cl)c(F)c1 (stereo unspecified) | -1.1% (inactive)
COc1ccccc1S(=O)(=O)c1c(C)cc(C)[nH]c1=O | -2.84% (inactive)
Cc1cc(C(F)(F)F)nc(SCC(=O)Nc2nccs2)n1 | -9.67% (inactive)
COC(=O)Cn1cnc2scc(-c3ccc(C)c(C)c3)c2c1=O | -16.4% (inactive)
Oc1ccc(Cl)cc1C1C=C(c2ccc3c(c2)OCO3)NC(c2ccc(F)c(Br)c2)N1 (stereo unspecified) | 93.1% (active)
COc1ccc(S(=O)(=O)/N=C2\C=C(NS(=O)(=O)c3ccccc3)C(=O)c3ccccc32)cc1 | 61.3% (active)
O=C(NNc1ncnc2c1cnn2-c1ccccc1)c1ccco1 | 35.5% (inactive)
Cc1cc2c(cc1S(=O)(=O)CCC(=O)NCc1ccccc1)OCC(=O)N2 | 9.17% (inactive)
CN(c1ccc(OCC(=O)O)cc1)S(=O)(=O)c1ccc2ccccc2c1 | -4.36% (inactive)
CS(=O)(=O)N1CCN=C1SCc1ccc(F)cc1 | 9.38% (inactive)
C/C(N)=C(/C#N)C(=O)COC(=O)c1cc(-c2ccc(C)cc2)nc2ccccc12 | 53.2% (active)
O=C(O)c1c(NC(=O)N2CCCC2)sc2c1CCCC2 | 36.9% (inactive)
Cc1cc(C)n(CCC(=O)N2CCN(S(=O)(=O)c3ccc(C)c(C)c3)CC2)n1 | -6.68% (inactive)
CCOC(=O)c1cn(Cc2cccc(C)c2)nn1 | 1.57% (inactive)
Cc1ccc(NC(=O)Nc2nnc(-c3ccncc3)s2)cc1 | -16.3% (inactive)
O=C(NCCc1c[nH]c2ccccc12)C(=O)NCC1CCCO1 (stereo unspecified) | -8.17% (inactive)
Cc1ccc(S(=O)(=O)NCC(=O)Nc2ccc3c(c2)OCCO3)cc1 | -18.4% (inactive)
N#Cc1ccc(-c2nc3cc(C#N)c(C#N)cc3nc2-c2ccccc2)cc1C#N | 56.6% (active)

Structure (SMILES) | inhibition
Cc1ccc(/C=N/NC(=O)C2=NNC(c3ccccc3)(c3ccccc3)C2)c(O)c1 | 33.7% (inactive)
O=C(Cn1c(NCCO)nc2ccccc21)c1ccc(Cl)cc1Cl | -8.74% (inactive)
COc1ccc(C(O)(C2CCCCC2)C(CN2CCCC2)c2ccccc2)cc1 (stereo unspecified) | 0.707% (inactive)
COc1ccccc1OCC(=O)O/N=C(\N)c1ccccn1 | 55.8% (active)
COc1ccccc1C(=O)NC(=S)Nc1ccccc1N1CCCCC1 | 39.8% (active)
CC(NC(=O)c1ccc(N2CCNCC2)c([N+](=O)[O-])c1)C12CC3CC(CC(C3)C1)C2 (stereo unspecified) | -0.798% (inactive)
O=C(CSCc1ccc(Cl)cc1)N1CCN(Cc2ccc3c(c2)OCO3)CC1 | 1.49% (inactive)
O=C(Cc1ccccc1)Nc1ccc(C(=O)Nc2ccccc2C(=O)O)cc1 | -19.6% (inactive)
CSc1ccc(NC(=O)/C=C/C(=O)O)cc1 | 18.3% (inactive)
C[n+]1cc(-c2ccccc2)oc1-c1ccccc1 | 88.6% (active)
Cc1ccc2c(c1)N(CC(=O)N1CCCC(C)C1)C(=O)CO2 (stereo unspecified) | 2.65% (inactive)
COc1ccccc1N1CCN(C(=O)c2cn(-c3ccccc3)nc2-c2cccnc2)CC1 | 39.2% (active)
COc1ccc(N=Nc2ccc(O)c(P(=O)(c3ccccc3)c3ccccc3)c2)cc1 | -5.57% (inactive)
C/C=C/C(=O)OCc1csc(CC(=O)Nc2ccccc2C)n1 | -12.5% (inactive)
COc1ccc(/C=N/NC(=O)c2ccncc2)cc1CN1CCCc2ccccc21 | -1.95% (inactive)
COc1cc(/C=N/NC(=O)c2ccoc2C)ccc1OCCN1CCCCC1 | 29.5% (inactive)
COC(=O)c1ccc(COc2ccc(C#N)cc2)o1 | -6.04% (inactive)
COc1cc(C(=O)NCC2(c3ccccc3)CCCC2)ccc1OC(C)C | 4.68% (inactive)
Cc1cccc(-n2cc(CN3CCN(C(=O)c4ncn[nH]4)CC3)c(-c3cccc(F)c3)n2)c1 | 63.8% (active)
COc1cc(NC(=O)CN2C(=O)NC(C)(c3ccc(OC(F)F)cc3)C2=O)cc(OC)c1OC (stereo unspecified) | -3.05% (inactive)
Cc1nnc(OCC(=O)NCCC2=CCCCC2)c2ccccc12 | -1.67% (inactive)
COCc1c(C(=O)N/N=C/C2CC=CCC2)nnn1-c1nonc1N (stereo unspecified) | -2.4% (inactive)
CCC(CC)c1nnc(NC(=O)C2CCN(C(=O)c3ccco3)CC2)s1 | 4.71% (inactive)
CCOc1cc(/C=C/c2nc3ccccc3c(=O)[nH]2)cc(Br)c1OC | 31.4% (inactive)

Structure (SMILES) | inhibition
COc1ccc2occ(C(=O)c3ccc(N=C(C)N(C)C)cc3)c2c1 | 62% (active)
O=C1OC2(CCCCC2)CC2=C1C1O[C@](c3ccsc3)(Cc3ccccc31)O2 | inactive
COc1ccc(-n2nnnc2-c2nc3ccccc3s2)cc1 | 77.2% (active)
O=C(Nc1ccc(S(=O)(=O)N2CCCCC2)cc1)c1cnccn1 | -1.88% (inactive)
CC1(C)Cc2c(sc(NC(=O)C(=O)NCC3CCCO3)c2C(=O)O)CO1 (stereo unspecified) | -2.38% (inactive)
Cc1cccc(C(=O)Nc2ccc(CC(=O)O)cc2)c1 | 18.5% (inactive)
O=S(=O)(c1ccccc1)c1nc(Cc2ccccc2)oc1N1CCOCC1 | -8% (inactive)
O=C(CCSc1ccccc1)N1CCN(c2ccccc2F)CC1 | 95.5% (active)
CSc1nnc(CNC(=O)c2ccccc2)n1-c1ccc(F)cc1 | -6.7% (inactive)
CCNC(=O)CSc1nc(-c2ccccc2)cs1 | 74.3% (active)
O=C(c1ccccc1F)N1CCN(S(=O)(=O)c2ccc(Br)cc2)CC1 | -11.4% (inactive)
COc1ccc(-c2nc(SCC(=O)N3CCCC3)n[nH]2)cc1 | 38.5% (inactive)
CNC[C@H](CC1CCCCC1)NC[C@H](NCCC1CCCC1)[C@H](C)O | -0.811% (inactive)
O=C(c1ccc(C(F)(F)F)cc1)C1CCCN(C(=O)c2csnn2)C1 (stereo unspecified) | -1.35% (inactive)
CCOc1ccc(-n2c(N)c(C(=O)NCC3CCCO3)sc2=S)cc1 (stereo unspecified) | -14.3% (inactive)
COc1cccc(NC(=S)NCc2ccco2)c1 | -1.12% (inactive)
COc1ccc(NC(=O)N2CCCC(C(=O)Nc3ccccc3OC)C2)cc1 (stereo unspecified) | -5.66% (inactive)
COc1ccc(NC(=O)CCC(=O)Nc2nnc(C3CCCCC3)s2)cc1 | -3.77% (inactive)
COc1ccc(CC(=O)Nc2nc(-c3ccc(F)c(F)c3)cs2)cc1OC | -2.51% (inactive)
Cc1cccnc1CC(C)NC(=O)c1cc(COc2cncc(Cl)c2)on1 (stereo unspecified) | 47.9% (active)
Cc1ccccc1C(=O)Nc1ccccc1NC(=O)c1ccccc1C | -1.64% (inactive)
COc1ccccc1-c1cc(C(=O)N2CCCCC2)no1 | 102% (active)
Cc1cccc(OC(C)C(=O)N2CCc3ccccc3C2)c1 (stereo unspecified) | -13.5% (inactive)
COc1ccc(CN2CC(C(=O)NCCc3ccc(Cl)cc3)CC2=O)cc1 (stereo unspecified) | -11.7% (inactive)
